Shown are actives, neighbours in structure and some others; about 19% of the full set was active somewhere.
HT1080 IDH1KD tx: toxicity to HT-1080 IDH1 knockdown cells (counter line); HT-1080 IDH1 knockdown viability, ATP luminescence, 48 h; 360,000 compounds, 2% hits; Potency, µM (titrated, usually from 46.1 µM), inactives show at the highest dose activity, negative = toxicity, actives largely listed as cytotoxic;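 further: 0% = DMSO wells and -100% = cell-free medium wells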
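Viability of IDH1-knockdown HT-1080 fibrosarcoma cells was assessed by CellTiter-Glo after 48 h at 37 °C with titrated compound; concentration-effect curves were classified by fit quality and response size.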
TDP1 cell CPT: growth inhibition of DT40 Tdp1-/-;hTDP1 cells with camptothecin (screen for TDP1 inhibitors) | Potency, µM (series often up to 46.2 µM), inactives show at the top dose activity change, negative = growth inhibition, most hits filed as inhibitors | 420,000 compounds, 12% hits | chicken DT40 Tdp1-/-;hTDP1 cells + 20 nM CPT, ATP luminescence, 48 h; further: nearly all actives have a fitted effect of over 55% in size
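Cell growth measured by CellTiter-Glo luminescence after a minimum 48 h, 37 C compound exposure with 20 nM CPT in Tdp1-knockout DT40 cells stably expressing hTDP1, seeded 400/well; qHTS titration format.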
HT1080-NT tox: kills 2HG-producing HT-1080-NT fibrosarcoma cells | HT-1080-NT fibrosarcoma viability, CellTiter-Glo ATP luminescence, 48 h | Potency, µM (top dose mostly 46.1 µM), without a hit: top-dose activity, negative = less viability, hits mostly cytotoxic | 360,000 compounds, 1.6% hits;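 further: NT is the 2HG producing partner of a matched IDH1 knockdown line; 0% = DMSO-treated cells and -100% = media-only wells without cells; nearly all actives have a fitted effect of over 55% in size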
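HT-1080-NT fibrosarcoma cells (2HG-overproducing), 750 cells/well in RPMI with 5% FBS, dosed after 2 h and incubated 48 h at 37C. CellTiter-Glo luminescence normalized to DMSO and no-cell wells; concentration-response curves fitted and classed.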
KB-3-1 tox: KB-3-1 parental cell cytotoxicity | KB-3-1 viability, CellTiter-Glo ATP luminescence, 72 h | Potency, µM (highest dose often 46.1 µM), actives largely listed as cytotoxic | 400,000 compounds, 1.4% hits; further: nearly all actives have a fitted effect of over 60% in size
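Viability of parental KB-3-1 cells, measured by CellTiter-Glo luminescence, followed a 72 h incubation at 37 °C with pinned compounds in phenol-red-free DMEM containing 10% FBS.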
TDP1 cell noCPT: qHTS for Inhibitors of human tyrosyl-DNA phosphodiesterase 1 (TDP1): qHTS in cells in absence of CPT; DT40 Tdp1-/- hTDP1 cells, no CPT, ATP luminescence, 48 h; 420,000 compounds, 15% hits; Potency, µM (series often up to 46.2 µM), inactives show at the highest dose activity change, negative = growth inhibition, most hits filed as inhibitors; further: nearly all actives have a fitted effect of over 55% in size
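Chicken DT40 Tdp1-/- cells complemented with human TDP1, screened without camptothecin (DMSO vehicle only), 400 cells/well. Compounds pin-transferred, cells incubated at 37 °C for at least 48 hr. Growth read as ATP-dependent luminescence (CellTiter-Glo, 30 min at RT).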
KB-V1 MDR tox: kills drug-selected multidrug resistant KB-V1 cells; KB-V1 MDR cells viability, CellTiter-Glo, 72 h; Potency, µM (highest dose often 46.1 µM), usual class: cytotoxic; 400,000 compounds, 3.4% hits; AID 1347076; further: nearly all actives have a fitted effect of over 60% in size
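Drug-selected KB-V1 cells, grown in DMEM lacking phenol red with 10% FBS, receive compound titrations; after three days at 37 degrees C, surviving cell ATP is quantified by CellTiter-Glo luminescence and responses normalized and curve-fitted.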
The depositor's hits bear a star; i = inactive; ? = inconclusive; . = no result given. The call rests on the fitted dose curve; in most records, active means well fitted curve in the direction sought with a large enough effect; inconclusive means small, poorly fitted or top-dose-only effect, or another doubt; inactive means no such curve, though single readings can be large; an effect the other way counts as inactive or inconclusive. Unless noted, on the % scale 0 is the no-effect control and ±100 the full control effect; potency means the concentration at half of the fitted maximal effect.

SMILES	HT1080 IDH1KD tx	TDP1 cell CPT	HT1080-NT tox	KB-3-1 tox	TDP1 cell noCPT	KB-V1 MDR tox
CCOC(=O)c1sc(NC(=O)c2c(OC)cccc2OC)nc1C	-6%	-18%	-7%	i	-41%	i
Cc1ccc(S(=O)(=O)C2CS(=O)(=O)CC2O)cc1 (configuration not stated)	9%	1%	3%	i	0%	i
Cc1ccc(NS(=O)(=O)c2c(C(=O)N3CCCCCC3)c(C)n(C)c2C)cc1C	2%	?	4%	i	?	i
Cc1ccc2scc(N3CCN(c4ccccc4)CC3)c(=O)c2c1	.	?	.	i	?	i
Cc1cc(OCC(=O)Nc2ccncc2)ccc1[N+](=O)[O-]	-8%	?	-7%	?	21µM*	?
CCn1c2ccccc2c2cc(NC(=O)CSc3nnnn3-c3ccccc3)ccc21	-20%	-26%	-10%	i	?	i
C[n+]1cccc2cccc([O-])c21	6%	-14%	-11%	i	-22%	i
O=S1(=O)CC(N2CCCC2)CN1Cc1cn(Cc2ccc(Cl)cc2)nn1 (configuration not stated)	14%	6%	18%	i	-4%	i
O=Cc1ccc2noc(-c3ccc(Cl)cc3)c2c1	-13%	?	-14%	?	16µM*	23µM*
Cc1c(C(=O)N/N=C/c2c(O)ccc3ccccc23)nnn1-c1nonc1N	0.58µM*	5.8µM*	?	?	3.7µM*	i
COc1cc(Cl)c(C)cc1NC(=O)CSc1nc2c(c(=O)[nH]1)CCC2	.	-28%	.	i	?	i
CC1=NN(c2nc(-c3ccc(C)cc3)cs2)C(=O)C1N=Nc1ccc(C(N)=O)cc1 (configuration not stated)	?	4.6µM*	-19%	i	5.2µM*	i
Cc1ccc(C)c(CN2C(=O)C(O)(c3c[nH]c4ccccc34)c3ccccc32)c1 (configuration not stated)	.	29µM*	.	?	23µM*	i
OC/C(Br)=C(\Br)CO	9%	5%	2%	i	1%	i
N#CCCN(Cc1cccnc1)S(=O)(=O)c1ccc(S(=O)(=O)NC2CCCCC2)cc1	-3%	-23%	-9%	i	?	?
COC(=O)[C@H]1C[C@H](OC(=O)NC2CC2)[C@@]2(O)CN(S(=O)(=O)c3ccc(C)cc3)CC2[C@H]1C(=O)OC (some centres not stated)	-23%	-19%	-13%	?	-5%	i
Cc1ccc(OCC(=O)N(Cc2ccc(N(C)C)cc2)C2CCS(=O)(=O)C2)cc1 (configuration not stated)	11%	2%	-1%	i	0%	i
Cc1cccc(OC2(c3ccccc3)OC(=O)c3ccccc32)c1C (configuration not stated)	-23%	-18%	-4%	i	?	15µM*
CSc1ccc(OC2(C)CCN(Cc3ccc4c(c3)OCCO4)C2)cc1 (configuration not stated)	-5%	26µM*	-25%	i	?	i
CCN(CC)S(=O)(=O)c1cc(NS(=O)(=O)c2cccc(C(=O)O)c2)ccc1C	21%	1%	-24%	i	-12%	i
Cc1ccc2cc(C#N)c(SCC(=O)N3CCCc4ccccc43)nc2c1C	3%	21µM*	1%	i	8.2µM*	2.6µM*
N#CCC(=O)N/N=C\c1ccccc1OC/C=C/c1ccccc1	-19%	5.8µM*	-13%	i	4.1µM*	i
C/C(CC(=O)NC1CCCCC1)=N\NC(=O)COc1ccc(C)cc1Br	0%	-12%	-1%	i	-26%	i
CCCc1n(CC(O)COCc2ccccc2)c2ccccc2[n+]1C (configuration not stated)	5%	23µM*	3%	i	23µM*	i
COc1ccccc1CNC(=O)c1ccc2c(c1)sc1nc(-c3ccc(F)cc3)cn12	.	7.3µM*	.	.	8.2µM*	.
SMILES	HT1080 IDH1KD tx	TDP1 cell CPT	HT1080-NT tox	KB-3-1 tox	TDP1 cell noCPT	KB-V1 MDR tox
CCCCN(CC)Cc1ccc(CNC(=O)Nc2ccccc2)o1	14µM*	18µM*	1%	i	10µM*	i
O=C(c1cccs1)N1CCN(CCCc2ccccc2)CC1	-1%	-12%	27%	i	-21%	12µM*
CC1Sc2ccc(C(=O)NCc3ccccn3)cc2NC1=O (configuration not stated)	.	0.82µM*	.	i	0.65µM*	i
Cc1ccc(-n2c(C)cc(C(=O)COc3cccnc3[N+](=O)[O-])c2C)cc1	-1%	18µM*	-17%	i	10µM*	i
Fc1cccc(-n2cc(-c3ccccc3)c3c(=S)nc[nH]c32)c1	?	?	-14%	?	21µM*	i
CCO[C@@H]1OC(C(N)=O)=C[C@H](c2ccc(C(F)(F)F)cc2)[C@H]1CCCO	-3%	-17%	-9%	i	-17%	i
O=C(Nc1ccccc1)N1CCN(C(=O)c2nsc3ccccc23)CC1	.	-7%	.	i	-21%	i
CN(C)c1ccc(Nc2ncnc3sc4c(c23)CCCC4)cc1	.	?	.	i	23µM*	i
Cc1ccc(-c2nc(SCC(=O)NCC3CCCO3)c(-c3ccc(Cl)cc3)[nH]2)cc1 (configuration not stated)	15%	?	3%	i	21µM*	i

Screening results as filed in PubChem.
